From PubChem BioAssay (NCATS)
Results filed as inconclusive are left out. Calls of active or inactive are those of the source. Calls come from the whole dose curve; as a rule, active = well fitted curve in the direction sought with a large enough effect; inconclusive = small, poorly fitted or top-dose-only effect, or another doubt; inactive = no such curve, though single readings can be large; an effect the other way counts as inactive or inconclusive.

Columns and labels:
[1] = molecular target: Calcium and integrin-binding protein 1 (Homo sapiens) (UniProt Q99828); test: Primary qHTS for Identification of Calcium Integrin Binding Protein 1 (CIB1) Competitor (AID 1508620);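 note: GST tagged CIB1 binding a fluorescein labelled alphaIIb integrin peptide tracer; top concentration of the series differs between compounds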
Chain of Calcium and integrin-binding protein 1 (Homo sapiens) (Q99828 whole entry, looked up): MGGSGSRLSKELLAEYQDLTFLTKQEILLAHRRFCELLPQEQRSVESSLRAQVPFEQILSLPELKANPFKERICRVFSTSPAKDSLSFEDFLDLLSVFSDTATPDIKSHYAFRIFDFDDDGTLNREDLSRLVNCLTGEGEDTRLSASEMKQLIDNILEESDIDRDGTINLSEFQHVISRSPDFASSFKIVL
Summary of the method: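 Fluorescence polarization competition: CIB1-GST (1 uM final) preincubated with compound 15 min at room temperature, then FITC-labeled alphaIIb peptide (100 nM final) added for another 15 min. Polarization read at Ex 480/Em 540.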

[2] = Primary qHTS for inhibitors of nuclear receptor binding SET domain protein 2 (NSD2) in an isogenic RCH-ACV NSD2 p.E1099K mutant (9B) (AID 1645876); note: nearly all actives have a fitted effect of over 70% in size
[3] = Primary qHTS for inhibitors of nuclear receptor binding SET domain protein 2 (NSD2) in an RCH-ACV wild type WT cells (2C) (AID 1645877); note: nearly all actives have a fitted effect of over 70% in size

Measured: Potency

CC(=O)NC1CC(=O)C23C(=O)NC(Cc4c[nH]c5ccccc45)C2C(C)=C(C)C(O)C3/C=C/CC(C)/C=C(/C)C(O)C1O (configuration not stated)
inactive: [1] | [2] | [3]

CC1(C)CC[C@]2(C(=O)O)[C@H](O)C[C@]3(C)C(=CCC4[C@@]5(C)CC[C@H](O[C@@H]6OC[C@@H](O)[C@H](O)[C@H]6O)[C@@](C)(C(=O)O)C5CC[C@]43C)[C@@H]2C1 (some centres not stated)
inactive: [1] | [2] | [3]

Cc1cc(-n2c(=O)[nH]c(=O)n(C)c2=O)ccc1Oc1ccc(SC(F)(F)F)cc1
inactive: [1] | [2] | [3]

CC(=O)c1[nH]cc(CCC(=O)O)c1CC(=O)O
inactive: [1] | [2] | [3]

C=C(C)[C@@H]1CC[C@]2(C(=O)O)CC[C@]3(C)C(CCC4[C@]5(C)C(CC[C@]43C)C(C)(C)[C@@H](O)[C@@H]5C(=O)O)C12 (some centres not stated)
inactive: [1] | [2] | [3]

CN1CCN(C(=O)c2cc3cc(Cl)ccc3[nH]2)CC1
inactive: [1] | [2] | [3]

C/C=C(/C)C(=O)O[C@H]1C[C@]2(C)O[C@@H]2[C@@H](OC(C)=O)[C@@]2(C)CC[C@@](O)(C(C)C)[C@H]12
inactive: [1] | [2] | [3]

C/C=C/C=C/[C@@H]1O[C@](O)([C@H](CC)C(=O)NC/C=C/C=C(\C)[C@@H](OC)[C@@H](C)[C@@H]2O[C@H](/C=C/C=C/C=C(\C)C(=O)c3c(O)ccn(C)c3=O)[C@H](O)[C@@H]2O)[C@H](O)[C@H](O)C1(C)C
inactive: [1] | [2] inactive [at 9.23 µM] | [3] inactive [at 9.23 µM]

C=CC(C)(O)C1CC2C3(C)CCCC(C)(C)C3C(O)C(O)C2(C)O1 (configuration not stated)
inactive: [1] | [2] | [3]
